Screening data from PubChem.
MCF10A rerep: DNA re-replication induction in MCF 10a cells. MCF 10A DNA re-replication, Hoechst nuclear intensity, 48 h. Potency, µM (titrated, usually from 46.1 µM), inactives show top-dose activity, positive = re-replication, actives largely listed as activators. hit rate 2.9% among 350,000; further: % of control where 0% means no effect; nearly all actives have a fitted effect of over 50% in size
KB-3-1 tox: kills parental KB-3-1 adenocarcinoma cells | KB-3-1 viability, CellTiter-Glo ATP luminescence, 72 h | Potency, µM (titrated, usually from 46.1 µM), usual class: cytotoxic | hit rate 1.4% among 400,000; further: on the % scale 0 is the no-effect control and ±100 the full control effect; nearly all actives have a fitted effect of over 60% in size
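Viability of parental KB-3-1 cells, measured by CellTiter-Glo luminescence, followed a 72 h incubation at 37 °C with pinned compounds in phenol-red-free DMEM containing 10% FBS.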
KB-V1 cytotox: KB-V1 MDR subline cytotoxicity; KB-V1 MDR cells viability, CellTiter-Glo, 72 h; Potency, µM (highest dose often 46.1 µM), actives largely listed as cytotoxic; hit rate 3.4% among 400,000; AID 1347076; further: on the % scale 0 is the no-effect control and ±100 the full control effect; nearly all actives have a fitted effect of over 60% in size
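KB-V1 cells (P-gp-expressing MDR subline of KB-3-1) in phenol-red-free DMEM with 10% FBS were exposed to library compounds over a concentration series for 72 h at 37 degrees C. Viability read by CellTiter-Glo luminescence; concentration-effect curves fitted after normalization.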
HT1080 IDH1KD tx: kills HT-1080 cells with IDH1 knockdown | hit rate 2% among 360,000 | Potency, µM (doses to about 46.1 µM), for inactives: at the top dose activity, negative = toxicity, hits mostly cytotoxic | HT-1080 IDH1 knockdown viability, ATP luminescence, 48 h;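 further: 0% = DMSO wells and -100% = cell-free medium wells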
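In this qHTS, HT-1080 cells depleted of IDH1 are exposed for 48 h at 37 °C to compound titrations. Toxicity is scored from CellTiter-Glo luminescence, with DMSO as full viability and medium alone as none.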
SW480 rerep: inducers of DNA re-replication in SW480 colon cancer cells; SW480 DNA re-replication, Hoechst DNA content imaging, 48 h; Potency, µM (doses to about 46.1 µM), without a hit: at the highest dose re-replication activation, usual class: activators; hit rate 1.8% among 340,000; AID 624297; further: % of control where 0% means no effect; nearly all actives have a fitted effect of over 55% in size
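Image-based read-out: total Hoechst fluorescence of nuclei (405 nm excitation, 500-530 nm emission), with hits raising the fraction of high-intensity nuclei. SW480 colon cells incubated 48 hr with compounds at 37 C.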
HT1080-NT tox: kills 2HG-producing HT-1080-NT fibrosarcoma cells. HT-1080-NT fibrosarcoma viability, CellTiter-Glo ATP luminescence, 48 h. Potency, µM (highest dose often 46.1 µM), for the others: at the highest dose activity, negative = less viability, most hits filed as cytotoxic. hit rate 1.6% among 360,000. AID 686970;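 further: NT is the 2HG producing partner of a matched IDH1 knockdown line; 0% = DMSO-treated cells and -100% = media-only wells without cells; nearly all actives have a fitted effect of over 55% in size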
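Viability of the 2HG-overproducing fibrosarcoma line after 48 hours of compound exposure at 37 degrees C was determined by luminescence with CellTiter-Glo, and concentration-effect curves were then fitted and categorized.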
* hit, by the source's call; i = inactive; ? = inconclusive; . = not tested or not shown; [ ] = another dose, or the depositor's remark. Shown are actives, neighbours in structure and some others; about 7.9% of the full set was active somewhere. The call rests on the fitted dose curve; in most records, active means well fitted curve in the direction sought with a large enough effect; inconclusive means small, poorly fitted or top-dose-only effect, or another doubt; inactive means no such curve, though single readings can be large; an effect the other way counts as inactive or inconclusive. Potency means the concentration at half of the fitted maximal effect.

SMILES	MCF10A rerep	KB-3-1 tox	KB-V1 cytotox	HT1080 IDH1KD tx	SW480 rerep	HT1080-NT tox
CN(C)c1ccc(C2=Cc3ccccc3C2)cc1	.	?	i	.	.	.
COc1ccccc1NC(=O)COc1ccc(Br)cc1CNCCCN1CCOCC1	?	i	i	-6.1%	?	-0.6%
CCNC(=O)c1c(NC(=O)c2cc(=O)c3ccc(C)c(C)c3o2)sc2c1CCCC2	.	i	?	.	.	.
Cc1ccc(NC(=S)N/N=C/c2c(C)[nH]c3ccccc23)cc1	18.4µM*	i	i	?	?	?
c1ccc2c(c1)c1c(c3ccccc32)CN2CCCC2C1 (configuration not stated)	?	?	16.4µM*	23.1µM*	18.4µM*	?
C=C(C)CSc1cc(C)c(C#N)c2nc3ccccc3n12	5.8µM*	i	i	-5.4%	?	-7.7%
COc1ccc(/C=C/C(=O)Nc2ccc3c(c2)CCC3)cc1OC	23.8%	i	20.6µM*	-13.8%	-82.3%	-0.8%
CCOc1ccc(OCCNC(=O)c2oc3ccccc3c2COC)cc1	?	i	20.6µM*	-6.3%	-4.8%	0.6%
Cc1ccc2c(C)c(C(=O)N3CCC(c4nc5ccccc5s4)CC3)oc2c1C	.	i	i	.	.	.
CN(CC(=O)Nc1cccc(F)c1)C(=O)/C=C/c1ccc(S(=O)(=O)N2CCCCCC2)cc1	7.8%	i	18.4µM*	?	6.7%	-11.9%
COc1ccc(NC(=O)COC(=O)c2c3c(nc4ccccc24)CCCC3)cc1Cl	?	i	16.4µM*	?	-7.4%[9.22 µM]	?
COc1ccc(CC(=O)Cc2ccc(OC)c(OC)c2)cc1OC	.	i	i	7.6%	.	-5.1%
Cc1oc2c(cc(NS(=O)(=O)c3ccc(Cl)cc3)c3ccccc32)c1C(=O)OCc1ccccc1	.	i	i	.	.	.
Clc1ccccc1-c1nnc(-c2ccccc2CNc2ccc(Br)cc2)o1	.	i	i	.	.	.
Cc1ccccc1-n1nnnc1Sc1nnnn1-c1ccccc1	14.6µM*	?	?	14.6µM*	?	?
Cc1ccc(NC(=O)Cn2c(=O)c3ccc(Cl)cc3n3nncc23)cc1	.	i	i	.	.	.
CNC(=O)C[C@H]1C(=O)N(CCc2ccccc2)C[C@@H]1c1ccc(OC)cc1	.	i	i	1.7%	.	-2.0%
CC(=NNC(=S)N1CCCCC1)c1cccc(C)n1	?	0.231µM*	?	?	?	-22.1%
Cc1nnc(SCCn2c(N3CCC(C)CC3)nc3c2c(=O)n(C)c(=O)n3C)s1	14.2%	?	11.6µM*	-0.1%	-9.6%	3.8%
O=C1NC(=Nc2ccc(O)cc2)S/C1=C\C=C\c1ccco1	?	3.26µM*	2.31µM*	1.46µM*	?	1.3µM*
O=C(CN1CCN(c2ccc(O)cc2)CC1)Nc1cc([N+](=O)[O-])ccc1Cl	-2.1%	i	8.2µM*	10.5%	1.5%	4.1%
COc1ccc(-n2c(SCC(=O)Nc3cc(C)cc(C)c3)nc3c(oc4ccccc43)c2=O)cc1	.	i	i	.	.	.
COc1ccc(C2c3c(n(C)c4ccccc34)C(=O)N2CC(=O)Nc2cccc(Cl)c2C)cc1 (configuration not stated)	.	i	?	.	.	.
Cc1ccc(-c2nnc(SCC(=O)NC3CCCC3)nc2-c2ccc(C)cc2)cc1	.	i	i	.	.	.
CCC(C(=O)Nc1ccccc1OC)n1c(C(=O)OC)cc2sc(Cl)cc21 (configuration not stated)	.	i	i	.	.	.
SMILES	MCF10A rerep	KB-3-1 tox	KB-V1 cytotox	HT1080 IDH1KD tx	SW480 rerep	HT1080-NT tox
CCN(Cc1ccccc1)c1ccc(/C=C/c2ccnc3ccccc23)cc1	.	i	i	.	.	.
C=CCNC(=O)C1CCN(c2cnccn2)CC1	0.231µM*	i	?	10.8%	-50.1%	?
CCOc1ccc(S(=O)(=O)N2c3ccccc3CC2C)cc1 (configuration not stated)	?	1.16µM*	1.46µM*	?	1.64µM*	3.16µM*
COc1ccc(Cl)cc1NS(=O)(=O)c1ccc2[nH]c3c(c2c1)CCCC3	.	i	i	.	.	.
O=[N+]([O-])c1c(Nc2ccc(O)cc2)cc(Cl)c2nonc12	-8.3%	i	i	5.8µM*	-15.7%	9.2µM*
O=C(CSc1nnc(-c2ccccc2)c(-c2ccccc2)n1)Nc1ccccc1Cl	.	i	?	.	.	.
COc1ccc(OC)c(Nc2c3ccccc3nc3ccccc23)c1	20.6µM*	11.6µM*	20.6µM*	4.61µM*	20.6µM*	5.8µM*
OC(c1cc(-c2ccc(C(F)(F)F)cc2)nc(C(F)(F)F)c1)C1CCCCN1 (configuration not stated)	23.1µM*	i	i	?	?	?
COc1ccc(C(=O)/C=C/c2cn(CN3CCN(C)CC3)c3ccccc23)cc1	8.2µM*	?	i	?	20.6µM*	-3.1%[9.24 µM]
COc1ccc(NC(=O)c2cc([N+](=O)[O-])ccc2O)cc1	?	18.4µM*	?	?	17.7%	20.6µM*
COc1cc(/C=N/NC(=O)c2ccc(COc3ccccc3Cl)o2)cc(Br)c1O	7.5%	i	i	4.6%	-11.7%	7.8%
CC(C)N(Cc1ccccc1)C(=O)CCS(=O)(=O)c1cc2c(cc1Cl)NC(=O)CO2	.	i	?	.	.	.
COc1ccc(S(=O)(=O)N(C)c2nc3ccccc3n3c(CC(C)C)nnc23)cc1	11.6µM*	i	?	-2.3%	14.3%	-25.8%
CC(C)(C)c1nc(-c2ccccc2)nc2c1OCCC2	25.9µM*	i	?	6.9%	-2.8%	21.8%
O=C(NC1CCCCC1)N(CCO)Cc1cc2cc3c(cc2[nH]c1=O)OCCO3	-0.1%	i	i	1.8%	0.2%	11.1%
